# Laboratory results reported in ChEMBL document CHEMBL3988442, “University of Dundee, Small-Polar-MMV Screening Library” (2021).
# Molecular target: Sialic acid-binding Ig-like lectin 9 (Homo sapiens) (UniProt Q9Y336)
# Assay: Hs-Siglec9 ALPHAscreen SOP 20170721
# Set-up: scale not given: direction of the effect not stated beside the values
# Conditions: 10 µM
# Sialic acid-binding Ig-like lectin 9 (Homo sapiens), sequence (Q9Y336 whole entry): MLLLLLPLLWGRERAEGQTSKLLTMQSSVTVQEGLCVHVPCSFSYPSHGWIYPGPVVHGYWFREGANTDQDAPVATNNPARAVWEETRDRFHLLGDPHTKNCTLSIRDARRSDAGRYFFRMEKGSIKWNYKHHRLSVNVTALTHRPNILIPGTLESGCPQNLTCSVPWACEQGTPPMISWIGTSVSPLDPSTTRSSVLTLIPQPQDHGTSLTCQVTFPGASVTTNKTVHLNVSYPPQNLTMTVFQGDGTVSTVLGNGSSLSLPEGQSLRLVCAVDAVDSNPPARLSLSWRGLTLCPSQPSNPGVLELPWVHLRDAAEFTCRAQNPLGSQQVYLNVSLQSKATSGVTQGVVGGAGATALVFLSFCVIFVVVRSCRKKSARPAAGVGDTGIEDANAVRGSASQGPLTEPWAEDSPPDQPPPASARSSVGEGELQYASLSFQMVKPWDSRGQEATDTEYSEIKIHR
row,SMILES,Percent Effect [%]
1,Cc1cccc(CN2C(=O)CCC23CCN(Cc2cccn2C)CC3)n1,-0.409
2,CCC(=O)N1CCCC1c1nccnc1Nc1nc(C)cc(C)n1 (centres undefined),0.282
3,CNc1cncc(C2CCCN2Cc2c[nH]cn2)n1 (centres undefined),-0.612
4,Cc1cc(C)n(CC2CN(Cc3nc(-c4ccco4)no3)CCO2)n1 (centres undefined),7.28
5,CCCc1nc(C)c(C(=O)NCCN2CCN(CC)CC2)s1,11.4
6,Fc1cnc(N2CCOCC3(CCCN(c4nncs4)C3)C2)nc1 (centres undefined),-1.88
7,O=C(c1ccccn1)N1Cc2nccn2CC(CN2CCOCC2)C1 (centres undefined),-2.41
8,COC(=O)c1cccn1C1CCN(Cc2ccccc2)CC1,10
9,CCOC1CCCN(C(=O)c2sccc2-n2cnnn2)C1 (centres undefined),-9.12
10,CN(C)CC1CN(Cc2coc(-c3ccccc3Cl)n2)CCO1 (centres undefined),-4.39
11,CCc1cc(O)nc(C2CCCN2C(=O)c2cccnc2)n1 (centres undefined),-8.39
12,CC(Cn1cccn1)NC(=O)Cc1cccs1 (centres undefined),1.17
13,COc1ccc(F)cc1C(=O)N(C)Cc1cc(C)on1,-5.44
14,CNc1cc(N2CCCC2CNCc2cnc(C)cn2)ncn1 (centres undefined),-3.13
15,CN(Cc1ccco1)[C@@H]1CN(Cc2ccc(F)cc2)C[C@@H]2CCCO[C@@H]21,-4.8
16,CC(C)(O)CN1CCN(C(=O)c2cccnc2O)CC1,5.77
17,O=C(N1CCCC1)N1CCC2(CCCN(CCOc3ccccc3)C2)C1 (centres undefined),-3.35
18,CC(C(=O)N1CCCC1)N1CCC(c2nccn2Cc2cscn2)CC1 (centres undefined),12.9
19,Cc1ccc(NC2CCN(C(=O)c3cccc4ncccc34)CC2)nn1,-2.08
20,COc1cc(CNCc2ccc(NC(=O)NC(C)C)cc2)cc(OC)c1,5.02

row,SMILES,Percent Effect [%]
1,O=C(c1cnco1)N1CCCC(Cc2nccs2)C1 (centres undefined),5.58
2,CCS(=O)(=O)N(C)CC(=O)Nc1ccc(Br)cn1,0.132
3,Cn1cc(NC(=O)N2CCC(c3ccccc3)CC2)ccc1=O,4.28
4,Cc1ncc(S(C)(=O)=O)c(C2CCCNC2)n1 (centres undefined),5.3
5,COC(=O)COc1cccc(NS(=O)(=O)c2cc(C(=O)O)cs2)c1,-17.3
6,CC(C)c1cc(N2CCN(c3ccc(O)cc3)CC2)n2nccc2n1,0.937
7,CC(=O)NC1CCCN(C(=O)NCc2cccnc2-n2cccn2)C1 (centres undefined),-0.777
8,Cc1noc(C)c1CN(C)C(=O)NC1CCN(c2ncccn2)CC1,-17.2
9,FC(F)(F)Cn1ccnc1CN1CCCC1c1noc(C2CC2)n1 (centres undefined),-5.86
10,NC[C@H]1CC[C@H](C(NC(=O)c2ccccc2)c2ccccn2)CC1 (some centres undefined),-7.17
11,CCc1nc(C2CCCN2C(=O)CCCn2cccn2)no1 (centres undefined),9.24
12,CN(C)CC1CN(Cc2nnc(-c3ccccc3Cl)o2)CCO1 (centres undefined),-7.04
13,c1csc(-c2nc(CN3CCn4c(nnc4C4CC4)C3)co2)c1,1.96
14,CCNC(=O)[C@@H]1C[C@H](NC(=O)Cc2ccsc2)CN1Cc1ccc(C)o1,10.2
15,CCOc1ncccc1NC(=O)NC1CCCN(c2ncccn2)C1 (centres undefined),1.83
16,CC(=O)N1CCCC1c1csc(Nc2cnccn2)n1 (centres undefined),-8.01
17,CCOC1COC2(CCN(S(=O)(=O)c3cccc(F)c3)CC2)C1 (centres undefined),-0.342
18,O=c1c2ccccc2nc2n1C(CSc1ccc(Cl)cc1Cl)CN2 (centres undefined),-1.05
19,c1ccc(OC2CCCC2)c(CNC2CCc3ncnn3C2)c1 (centres undefined),-13.9
